Screening results: PubChem, National Center for Advancing Translational Sciences (NCATS)
HP1b binding inh = HP1-beta chromodomain-methylated histone interaction inhibition. Potency, µM (highest dose often 114 µM), for the others: at the top dose activity change, negative = inhibition, actives largely listed as inhibitors. AID 540317. AlphaScreen HP1-beta / biotin-H3K9me3 peptide binding. P83916. 0.56% of 390,000 active; further: nearly all actives have a fitted effect of over 70% in size
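Compound inhibition of the preformed complex between 50 nM HP1-beta and 50 nM biotinylated H3K9me3 peptide was read by AlphaScreen. Buffer was PBS pH 7.4 with 0.01% Tween-20. Incubations ran 30 min at room temperature, with 10 ug/mL donor/acceptor beads.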
Sfp inh = blocks B. subtilis Sfp PPTase activity | Potency, µM, for the others: largest response in the series, negative = inhibition, hits mostly inhibitors | AID 1490 | 3.5% of 310,000 active | Biochemical Sfp PPTase activity, qHTS;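 further: the enzyme is Sfp with the accession as filed and its product quenches rhodamine fluorescence; 0% = enzyme reaction without inhibitor and -100% = no enzyme wells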
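Fluorescence-quenching assay: 15 nM Sfp-PPTase preincubated 15 min at room temperature with compound, then 5 uM rhodamine-CoA and 12.5 uM BHQ-2-labelled YbbR peptide added. Fluorescence (ex 525/em 598 nm) read at start and after 30 min; difference gives rate.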
BAZ2B block = BAZ2B (human) inhibition. Q9UIF8. Potency, µM (titrated, usually from 114 µM), for the others: at the top dose activity change, negative = inhibition, usual class: inhibitors. 4.4% of 360,000 active. AlphaScreen BAZ2B-H3K14Ac peptide displacement; further: on the % scale 0 is the no-effect control and ±100 the full control effect; nearly all actives have a fitted effect of over 60% in size
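BAZ2B (50 nM) with biotin-H3(5-23)K14Ac peptide (50 nM) in PBS pH 7.4, 0.01% Tween-20, preformed 30 min, then compound 30 min at room temperature; top concentration 110uM. AlphaScreen streptavidin donor/nickel chelate acceptor beads (10 ug/mL final), 20 min dark, signal read.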
G9a inh = inhibitors of human histone lysine methyltransferase G9a; Potency, µM (titrated, usually from 102 µM), without a hit: at the top dose activity, negative = inhibition, usual class: inhibitors; G9a H3K9 monomethylation, AlphaScreen, 2 h; Q96KQ7; 8.8% of 350,000 active; further: on the % scale 0 is the no-effect control and ±100 the full control effect; nearly all actives have a fitted effect of over 75% in size
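Step 1: enzyme (final 20 nM) with compound, 15 min RT. Step 2: substrate peptide 500 nM and SAM 20 uM, 2 h RT. Step 3: anti-H3K9me1 antibody and AlphaScreen beads, 10 min, then plate read.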
PLK1 PBD inh = blocks phosphopeptide binding to human PLK1 polo-box domain; P53350; Plk1 PBD binding of FITC phosphopeptide, fluorescence polarization; Potency, µM, for the others: max response, negative = inhibition, most hits filed as inhibitors; 2.8% of 360,000 active; further: series mostly up to about 57 µM; on the % scale 0 is the no-effect control and ±100 the full control effect; nearly all actives have a fitted effect of over 65% in size
Target sequence (P53350 whole entry, looked up, the tested form may be a part): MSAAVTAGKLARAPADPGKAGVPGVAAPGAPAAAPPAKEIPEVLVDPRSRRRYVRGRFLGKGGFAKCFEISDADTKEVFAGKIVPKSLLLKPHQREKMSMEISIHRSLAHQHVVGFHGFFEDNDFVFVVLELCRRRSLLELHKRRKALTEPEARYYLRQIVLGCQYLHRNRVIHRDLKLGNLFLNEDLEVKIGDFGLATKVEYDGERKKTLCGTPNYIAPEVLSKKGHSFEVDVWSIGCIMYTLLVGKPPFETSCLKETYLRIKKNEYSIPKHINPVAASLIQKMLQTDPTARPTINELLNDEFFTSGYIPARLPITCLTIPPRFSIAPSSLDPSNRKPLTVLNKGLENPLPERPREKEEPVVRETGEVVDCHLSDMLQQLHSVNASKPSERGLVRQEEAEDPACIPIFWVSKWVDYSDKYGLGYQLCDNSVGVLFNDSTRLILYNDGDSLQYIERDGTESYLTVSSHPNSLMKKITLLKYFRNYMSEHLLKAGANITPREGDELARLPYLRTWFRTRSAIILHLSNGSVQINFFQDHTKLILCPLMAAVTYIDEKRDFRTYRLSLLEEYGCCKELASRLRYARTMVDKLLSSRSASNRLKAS
JMJD2A Tudor inh = JMJD2A Tudor domain (human) inhibition. O75164. AlphaScreen JMJD2A-Tudor / H3K4me3 peptide binding. AID 504339. 4.4% of 390,000 active. Potency, µM (top dose mostly 114 µM), for inactives: top-dose activity change, negative = inhibition, actives largely listed as inhibitors; further: on the % scale 0 is the no-effect control and ±100 the full control effect; nearly all actives have a fitted effect of over 50% in size
Starred values were filed as active, the others as inactive; [ ] = dose if it differs, or a comment. Compounds with a hit are over-represented: about 12% of the library has one in this group of screens. The call rests on the fitted dose curve; in most records, active means well fitted curve in the direction sought with a large enough effect; inconclusive means small, poorly fitted or top-dose-only effect, or another doubt; inactive means no such curve, though single readings can be large; an effect the other way counts as inactive or inconclusive. Potency means the concentration at half of the fitted maximal effect.

Results for O=C(O)Cc1ccc(NC(=O)C2CC=CCC2C(=O)O)cc1 (stereo not given) ?
Sfp inh: -8.9%; BAZ2B block: 56.2µM*; G9a inh: inconclusive

Results for Cc1cc(C)c(NC(=O)Nc2ccc3c(c2)OCO3)c(C)c1 ?
HP1b binding inh: 29.8%; Sfp inh: -1.2%; BAZ2B block: -2.9%; PLK1 PBD inh: -0.6%; JMJD2A Tudor inh: -4.1%

How did COc1ccc(NS(=O)(=O)c2cc(NC(=O)CCNC(C)=O)ccc2N2CCCCC2)cc1 do in these assays?
HP1b binding inh: 14.0%; BAZ2B block: -27.0%; G9a inh: 3.9%[2.33 µM]; PLK1 PBD inh: -2.1%; JMJD2A Tudor inh: -27.0%

How did CC(C)n1cc(/C=C2/NC(=O)N(c3cccc(Cl)c3)C2=O)c2ccccc21 do in these assays?
HP1b binding inh: 33.0%; Sfp inh: 3.9%; BAZ2B block: 8.8%; G9a inh: 9.1%[59 µM]; PLK1 PBD inh: -5.4%; JMJD2A Tudor inh: -6.8%

What do the screens show for `COCCNC(=O)C(c1ccc(OC)cc1)N(CCOC)C(=O)CCC(=O)Nc1nccs1` (stereo not given)?
HP1b binding inh: 49.1%; Sfp inh: 20.2%; BAZ2B block: 10.9%; G9a inh: -8.3%; PLK1 PBD inh: -7.8%; JMJD2A Tudor inh: -6.3%

What do the screens show for `CN(C)S(=O)(=O)c1ccc(NC(=O)CN2CCCc3ccccc32)cc1`?
HP1b binding inh: -19.2%; Sfp inh: 2.0%; BAZ2B block: inconclusive; G9a inh: 39.8µM*; PLK1 PBD inh: -12.0%; JMJD2A Tudor inh: inconclusive

What do the screens show for `Cc1cc(C)c(C)c(OCCCCN(C)Cc2ccccc2)c1`?
HP1b binding inh: inconclusive; Sfp inh: -29.8%; BAZ2B block: 50.1µM*; G9a inh: 10µM*; PLK1 PBD inh: 3.8%; JMJD2A Tudor inh: 11.2µM*

Results for Cc1ccc(CSc2nc(-c3ccc(C(C)(C)C)cc3)nc3cc(=O)[nH]n23)cc1 ?
HP1b binding inh: 33.8%; BAZ2B block: inconclusive; G9a inh: 44.7%[59 µM]; JMJD2A Tudor inh: -30.5%

Results for Cn1/c(=N/N=C/c2ccc(N3CCOCC3)cc2)sc2ccccc21 ?
HP1b binding inh: 20.1%; Sfp inh: 3.1%; BAZ2B block: inconclusive; G9a inh: -37.6%; PLK1 PBD inh: 0.0%; JMJD2A Tudor inh: -13.4%

How did Cn1cccc1C(=O)N1CCC2(CCCN(Cc3ccc(C#N)cc3)C2)CC1 do in these assays?
Sfp inh: 1.5%; G9a inh: -1.2%[12.7 µM]

How did O=C1C=C(c2ccc3ncccc3c2)C[C@@H](c2ccc3c(c2)OCO3)C1 do in these assays?
HP1b binding inh: 11.1%; BAZ2B block: inconclusive; G9a inh: 3.4%[2.33 µM]; PLK1 PBD inh: 2.3%; JMJD2A Tudor inh: inconclusive

Results for C=C(C)C(=O)Nc1cccc(C2=NOC3(C2)C[C@@H](C(N)=O)N(C(=O)/C=C/C=C/C)C3)c1 (stereo not given in full) ?
HP1b binding inh: inconclusive; Sfp inh: 31.6µM*; BAZ2B block: 2µM*; G9a inh: inconclusive; PLK1 PBD inh: inconclusive; JMJD2A Tudor inh: 3.16µM*

How did CCOC(=O)c1nn(-c2ccccc2)c(C(=O)OCC)c1N do in these assays?
HP1b binding inh: 27.2%; Sfp inh: 16.4%; BAZ2B block: -0.7%; G9a inh: -23.7%[12.7 µM]; PLK1 PBD inh: -1.0%; JMJD2A Tudor inh: -7.4%

What do the screens show for `COc1cccc(NC(=O)CCS(=O)(=O)c2ccc(Br)cc2)c1`?
HP1b binding inh: 37.2%; Sfp inh: 7.7%; BAZ2B block: 1.0%; G9a inh: 10.7%; PLK1 PBD inh: -15.7%; JMJD2A Tudor inh: -11.7%

What do the screens show for `CCOC(=O)c1c2c([nH]c(=S)c1C#N)CCCC2`?
HP1b binding inh: -14.6%; Sfp inh: 39.8µM*; BAZ2B block: inconclusive; PLK1 PBD inh: inconclusive; JMJD2A Tudor inh: 8.91µM*

How did Cc1nc2ccc(C(=O)N/N=C/c3cc([N+](=O)[O-])ccc3O)cc2[nH]1 do in these assays?
HP1b binding inh: 55.7%; Sfp inh: -12.9%; BAZ2B block: 35.5µM*; G9a inh: -40.3%; PLK1 PBD inh: -18.1%; JMJD2A Tudor inh: 56.2µM*

What do the screens show for `CCCCOCC(O)CCc1n[nH]c(=S)n1-c1ccccc1` (stereo not given)?
HP1b binding inh: 50.4%; Sfp inh: inconclusive; BAZ2B block: -15.0%; PLK1 PBD inh: -1.9%; JMJD2A Tudor inh: inconclusive

Results for CCOC(=O)c1cc([N+](=O)[O-])cc([N+](=O)[O-])c1Sc1ncnc2nc[nH]c12 ?
HP1b binding inh: 12.5%; PLK1 PBD inh: 21.2µM*; JMJD2A Tudor inh: -30.6%

What do the screens show for `COc1ccc2cc(C3(C)NC(=O)N(CC(=O)Nc4c(C)n(C)n(-c5ccccc5)c4=O)C3=O)ccc2c1` (stereo not given)?
HP1b binding inh: 23.0%; Sfp inh: 10.3%; BAZ2B block: -26.2%; G9a inh: 35.8%[59 µM]; PLK1 PBD inh: -0.7%; JMJD2A Tudor inh: -8.7%

How did CCSc1nc2sc3c(c2c2[n+]1CC(CBr)O2)CCCC3 (stereo not given) do in these assays?
HP1b binding inh: -24.2%; Sfp inh: 50.1µM*; BAZ2B block: 56.2µM*; G9a inh: 25.1µM*; PLK1 PBD inh: -8.8%; JMJD2A Tudor inh: 56.2µM*
